This is a sample that favours compounds with a hit; in the whole collection about 3.2% have one here.
HGIII-sPLA2 inh: human group III sPLA2 inhibitors, primary screen, biochemical, QFRET, BODIPY PC-A2 liposome substrate | QFRET BODIPY PC-A2 liposome hydrolysis, fluorescence | inhibition, % at 12.2 µM | 370,000 compounds, 0.56% hits | AID 743126, 2013;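 active = inhibition above mean plus 3 SD of compounds lying within the high and low control bounds, cut at about 19% in these data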;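 note: 0% = median of test compound wells and 100% = no enzyme DMSO wells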
Target sequence (Q9NZ20 whole entry, looked up): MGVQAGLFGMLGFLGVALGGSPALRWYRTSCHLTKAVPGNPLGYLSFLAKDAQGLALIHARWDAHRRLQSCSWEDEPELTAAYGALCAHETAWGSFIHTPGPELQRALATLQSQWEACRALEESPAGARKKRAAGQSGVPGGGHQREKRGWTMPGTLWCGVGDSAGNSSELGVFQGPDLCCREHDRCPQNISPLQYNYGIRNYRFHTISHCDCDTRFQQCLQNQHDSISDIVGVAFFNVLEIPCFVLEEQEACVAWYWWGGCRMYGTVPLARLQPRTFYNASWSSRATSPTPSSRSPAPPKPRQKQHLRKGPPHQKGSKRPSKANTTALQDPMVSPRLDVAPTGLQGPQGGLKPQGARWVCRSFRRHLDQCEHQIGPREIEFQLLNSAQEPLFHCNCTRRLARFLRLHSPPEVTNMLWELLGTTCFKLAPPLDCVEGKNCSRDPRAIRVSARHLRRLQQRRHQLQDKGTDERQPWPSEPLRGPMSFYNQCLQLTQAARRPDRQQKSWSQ
PG9 binder: binders of HIV-1 gp120 antibody PG9, primary screen, biochemical, TR-FRET; HIV-1 gp120 / PG9 antibody interaction; TR-FRET gp120-PG9 antibody binding; inhibition, % at 6.7 µM; 360,000 compounds, 0.43% hits; in the data active = inhibition above about 8.5%
rCAG RNA binder: binders of r(CAG) RNA repeats, primary screen, biochemical, fluorescence | r(CAG) RNA repeat, TO-PRO-1 dye displacement fluorescence | inhibition, % at 3 µM | 370,000 compounds, 1.3% hits | AID 651821, 2012;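 active = inhibition above the plate cutoff, the mean of all test compounds on that plate plus 3 SD, cut at about 35% in these data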;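 note: 0% = DMSO alone and 100% = 100 µM mitoxantrone as full dye displacement; higher means more dye released from RNA so lower well fluorescence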
bovine MsrA act: bovine MsrA enzyme activators, primary screen, biochemical, absorbance, HTS; purified bovine MsrA, absorbance read-out; activation, % at 10.6 µM; 360,000 compounds, 0.3% hits; in the data active = activation above about 7.5%;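 note: 0% = vehicle and 100% = reference activator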
MsrA inh: bovine MsrA enzyme inhibitors, primary screen, biochemical, absorbance, HTS | purified bovine MsrA, absorbance read-out | AID 651718, 2012 | Methionine sulfoxide reductase A (Bos taurus) | inhibition, % at 15.5 µM | 360,000 compounds, 0.75% hits; in the data active = inhibition above about 4.5%;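 note: 0% = vehicle wells with enzyme and 100% = reference inhibitor wells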
* = called active by the depositor; . = not tested or not shown.

SMILES | HGIII-sPLA2 inh | PG9 binder | rCAG RNA binder | bovine MsrA act | MsrA inh
CCc1ccc(CCNC(=O)OC2CC3CC2[C@H]2CCCCN2[C@H]3C)cc1 (some centres undefined) | -0.6 | . | -0.5 | . | .
Cc1nn(-c2ccc(Cl)cc2)c(Cl)c1/C=N/NC(=O)c1ccc(NS(=O)(=O)c2cccs2)cc1 | -29.1 | -1.7 | 61.6* | -3.4 | 0.8
CCN=C1NC(c2ccc(C(F)(F)F)cc2)C(C(=O)OC)=C(C)N1Cc1ccccc1C(F)(F)F (centres undefined) | 13.3 | 1.0 | 3.5 | . | -0.3
S=C(Nc1ccc(I)cc1)OC1CCC12CCC(c1ccccc1)CC2 (centres undefined) | 0.7 | . | 17.0 | . | .
Cc1ccc(S(=O)(=O)N2CCCC2C(=O)N2CCN(c3ccccc3)CC2)cc1C (centres undefined) | -4.1 | . | -1.4 | . | .
Cc1cc(NC(=O)c2cc(-c3ccccn3)nc3ccccc23)no1 | 0.2 | 1.1 | -2.9 | -2.2 | 2.2
COC(=O)c1cccc(-n2sc3ccccc3c2=O)c1 | 12.7 | -0.4 | 1.7 | 11.1* | 1.2
COc1cc(/C=C/C=C2/CC/C(=C/C=C/c3ccc(O)c(OC)c3)C2=O)ccc1O | -1.6 | -2.2 | 80.3* | -4.4 | 4.4
COc1ccc(-n2cccc2/C=C2\C(=N)N3N=C(c4ccco4)SC3=NC2=O)cc1 | 5.8 | -1.9 | 51.0* | -2.9 | 1.4
COc1cccc(Nc2nc(-c3ccccc3O)nc3ccccc23)c1 | 4.2 | 0.6 | 11.4 | -12.8 | -0.1
CCOC(=O)CSc1nc(N)c(C#N)c(-c2ccc(OCC)cc2)c1C#N | -5.4 | 11.5* | 2.9 | -4.7 | 1.1
O=C(O)c1cc(NC(=O)c2ccc(Br)cc2)cc(NC(=O)c2ccc(Br)cc2)c1 | -7.0 | 1.1 | 79.8* | 4.8 | -0.6
CCc1nc(NC(=O)c2sc(C)nc2C)sc1C(=O)OC | 0.0 | 0.3 | -1.7 | -3.4 | 4.6*
COC(=O)c1c(NC(=O)COC(=O)CCNS(=O)(=O)c2ccc(NC(C)=O)cc2)sc(C)c1C | -19.1 | 0.8 | 5.0 | -1.0 | 0.3
COc1ccc(OC)c(S(=O)(=O)N(CCc2ccc(OC)c(OC)c2)Cc2cccs2)c1 | -3.7 | . | 3.8 | . | .
O=C1CCCC(O)=C1C=Nc1ccc(O)cc1 | -0.5 | -1.9 | -0.7 | -3.7 | 4.6*
N#C/C(=C(/O)c1ccccc1F)c1nc2cc(C(F)(F)F)ccc2s1 | -17.3 | 2.3 | 27.0 | -6.7 | 4.7*
CN(Cc1ccccc1)C1=CC(=[N+]2CCCCC2)CC(C)(C)C1 | 0.5 | -0.7 | 1.0 | -17.8 | 4.7*
CCN(CCCNC(=O)C1CCC(=O)N1Cc1ccc(F)cc1)c1cccc(C)c1 (centres undefined) | 5.7 | 0.1 | -0.9 | 10.6* | -0.5
CCC(C)C(=O)Nc1nc2c(s1)C(=O)CC(C)(C)C2 (centres undefined) | -2.3 | 2.2 | 1.8 | -1.4 | -1.2
CN[C@H]1C[C@H]2c3[nH]c4c(-c5ccc6c(c5)OCO6)cccc4c3CCN2C(=O)[C@H]1[C@H](C)O | -17.3 | -2.1 | 1.3 | . | 0.2
O=C(COc1ccc2ccccc2c1)Nc1cccc(C(=O)Nc2ccccc2C(=O)O)c1 | -72.7 | -3.3 | 82.8* | -4.2 | 0.5
Cc1nn(-c2ccccc2)c2sc(C(=O)N3CCN(Cc4ccc(F)cc4)CC3)cc12 | -6.3 | . | 4.6 | . | .
CN(C)c1ccc(/C=C/c2ccc3ccccc3[n+]2C)cc1 | 19.5* | -57.8 | 19.3 | -0.2 | 1.0
CC(=O)Nc1ccc(Nc2ccc3c4c(cc(=O)n3C)-c3ccccc3C(=O)c24)cc1 | 8.3 | -1.1 | -2.5 | -4.6 | 0.1
SMILES | HGIII-sPLA2 inh | PG9 binder | rCAG RNA binder | bovine MsrA act | MsrA inh
O=C(NCc1ccco1)c1ccc(COCC(F)(F)C(F)F)cc1 | 4.0 | -2.5 | 41.2* | -1.7 | -1.0
COc1ccc(S[C@]2(C(=O)N3CCOCC3)CC(=O)N(c3ccc(Cl)cc3)[C@@H]2c2ccc(OC)cc2)cc1 | -5.4 | . | 10.9 | . | .
CC(=O)C1=C(O)C=C(c2ccco2)CC1c1ccco1 (centres undefined) | 8.9 | -0.1 | 4.1 | -13.5 | 4.8*
CN(C)c1ccc(C(=O)C(=O)c2ccccc2)cc1 | 6.5 | -1.6 | 5.0 | -5.1 | 4.6*
Cc1sc(NC(=O)CSc2n[nH]c(N)n2)c(C#N)c1C | -17.1 | -1.4 | 50.4* | -5.4 | 0.8
O=P(O)(O)CCP(=O)(c1ccccc1)c1ccccc1 | 3.4 | -1.6 | 1.0 | -1.3 | -1.1
COc1cc(OC)cc(-c2c(-c3ccc(C(C)=O)cc3)c3cc(-c4cccc5[nH]ccc45)ccc3n2C)c1 | 11.2 | -0.6 | 20.4 | -4.3 | 2.9
CC(C)(C)OC(=O)C[C@H]1C/C=C\C[C@H](CC(=O)N(CCO)Cc2ccccc2)C(=O)N[C@H](C(C)(C)C)COC1=O | 2.0 | -1.1 | -4.8 | 1.3 | -0.4
OCC1OC(C(N=Nc2ccccc2)=NNc2ccccc2)C(O)C1O (centres undefined) | 19.8* | -0.6 | 6.8 | . | 0.6
CS(=O)(=O)N1CCC(C(=O)NCC2COc3ccccc3O2)CC1 (centres undefined) | 1.6 | . | 0.5 | . | .
O=S1(=O)CC2c3ccccc3CN2CN1Cc1ccc(F)cc1 (centres undefined) | 3.5 | . | 3.6 | . | .
COc1ccc(S(=O)(=O)N(C(=O)c2ccco2)c2cc3sc(=O)oc3c3ccccc23)cc1 | 15.7 | 2.4 | 97.9* | -10.4 | 1.6
O=C(OCc1cn(Cc2ccc(C(F)(F)F)cc2)nn1)N1CCCC1 | 6.0 | . | 2.5 | . | .
COC(=O)C1=C(C)N(Cc2ccc(C(F)(F)F)cc2)C(=NCc2ccc(C(F)(F)F)cc2)NC1c1ccccc1C(F)(F)F (centres undefined) | -11.3 | -0.2 | 0.3 | . | -1.3
CCOc1cccc2sc(=NC(=O)c3ccco3)n(CC(=O)OC)c12 | -0.2 | -1.4 | -3.4 | -8.2 | 4.3
COc1ccc(C(=O)COC(=O)c2ccccc2NS(=O)(=O)c2ccc(O)c([N+](=O)[O-])c2)cc1 | -23.0 | -0.1 | 91.9* | -3.0 | 0.7
Cc1cc(-n2c(C)cc(C(=O)CSc3ccc4c(c3)OCCO4)c2C)no1 | -9.1 | -5.6 | 0.8 | 24.0* | 0.7
CCc1ccc(C(=O)/C=C2\Sc3ccccc3NC2=O)cc1 | 41.0* | -2.1 | 4.9 | -2.6 | -0.3
Cc1nn(Cc2ccc(F)cc2)c2sc(C(=O)Nc3nccs3)cc12 | -5.5 | 15.5* | 7.1 | -2.6 | 1.1
CCc1nnc(NC(=O)CSc2sc3c(O)cc(=O)[nH]c3c2C#N)s1 | -6.5 | -1.1 | 56.7* | -2.1 | 4.0
O=C1C(C2=C(O)c3ccccc3C2=O)=Nc2ccccc21 | 1.5 | -13.6 | 44.1* | -4.2 | 0.4
C#CCCN([C@H](C(=O)OC)C(C)C)S(=O)(=O)c1ccccc1Br | 3.0 | . | -1.0 | . | .
COc1ccc(-n2c(SCC(=O)Nc3ccc(Oc4ccccc4)cc3)nnc2-c2ccc(C)cc2)cc1 | 7.3 | . | 8.8 | . | .
S=C(Nc1cc(Cl)cc(Cl)c1)NC(c1ccccc1)c1ccccc1 | -8.0 | . | . | . | .
CC(C)(C)C1=Nn2c(nnc2-c2ccc(C(C)(C)C)cc2)SC1 | -6.0 | . | -3.8 | . | .
CC(=O)Oc1cc(C(=O)OCC(=O)NC23CC4CC(CC(C4)C2)C3)cc(OC(C)=O)c1OC(C)=O | 12.5 | -2.6 | 52.9* | -5.7 | 0.3

Bioassay records from PubChem BioAssay.
